Records with an inconclusive call do not appear. Values without a mark were called inactive. Active and inactive are the calls of the source. The call rests on the fitted dose curve; in most records, active means well fitted activation curve with a large enough effect; inconclusive means small, poorly fitted or top-dose-only effect; inactive means no such curve, though single readings can be large or run the other way.

Chain of Cellular tumor antigen p53 (Homo sapiens) (P04637 whole entry, looked up): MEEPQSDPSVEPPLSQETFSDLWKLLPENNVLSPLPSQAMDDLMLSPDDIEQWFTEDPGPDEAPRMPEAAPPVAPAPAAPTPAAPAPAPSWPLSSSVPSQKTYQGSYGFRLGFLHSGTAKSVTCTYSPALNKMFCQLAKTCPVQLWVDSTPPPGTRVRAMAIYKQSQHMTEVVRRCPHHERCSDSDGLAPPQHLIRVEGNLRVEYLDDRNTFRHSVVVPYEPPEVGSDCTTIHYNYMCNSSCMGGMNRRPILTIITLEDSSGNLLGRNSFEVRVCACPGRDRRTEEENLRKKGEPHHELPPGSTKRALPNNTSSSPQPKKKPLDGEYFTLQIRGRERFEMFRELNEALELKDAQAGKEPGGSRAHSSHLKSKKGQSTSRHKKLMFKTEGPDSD

The test has as its target Cellular tumor antigen p53 (Homo sapiens) (UniProt P04637). Kind of test: Confirmatory qHTS for small molecule compounds that upregulate eGFP-tagged delta133p53alpha (in C-terminal) cells. The conditions noted are these: delta133p53alpha-eGFP (C-terminal) reporter cells, GFP fluorescence upregulation; series mostly up to 57.5 µM; activation (upregulation): at the top concentration. The text has this: Assay Development and Screening Technology
National Center for Advancing Translational Sciences (NCATS),
National Institute of Health (NIH), Rockville, Maryland
Cellular senescence (CS) is one of the hallmarks of aging and age-related diseases. Senescent cells are characterized by an irreversible growth arrest, an increase in senescence-associated beta-galactosidase (SA-beta-gal) activity and p16INK4a expression, an activation of the DNA damage response pathways, and the emergence of a senescence-associated secretory phenotype (SASP).
Delta133p53alpha, a human/primate-specific p53 protein isoform, delays or inhibits the induction of CS and SASP in various types of human cells, including progeria-derived fibroblasts, primary normal astrocytes, and CD8+ T lymphocytes. Induction of delta133p53alpha with small molecule compounds may provide therapeutic opportunities for inhibition of senescence/SASP-associated pathologies in progeria syndromes, astrocyte-mediated neuroprotection in neurodegenerative diseases, and possibly prevention and treatment of a wider range of senescence- and aging-associated diseases.
Here we report the development and validation of a cell-based quantitative high throughput screening (qHTS) assay in 1,536-well format. This qHTS assay uses the NCI-H358 cell line with doxycycline-inducible expression of enhanced green fluorescent protein (eGFP)-tagged delta133p53alpha, which allows efficient and highly quantitative measurement of the protein levels.
PROTOCOL TABLE (as described by Inglese J, Shamu CE and Guy RK. 2007)
SEQUENCE No. (e.g., 1, 2, 3, etc.); […] (e.g., Cells, Incubation, Reagent, etc.); VALUE; DESCRIPTION.
1; Cells; 4uL; 800 doxycycline treated cells / well in doxycycline-free media, 1536-well black, clear-bottom low base Aurora microplates.
2; Compounds; 23 nL; Kalypsis pin tool (Wako) equipped with 1536-well pin heads, 5-azacytidine positive control.
3; Incubation; 24 hr; 37C, 5% CO2; 95% relative humidity.
4; Aspiration; 1x; BioTek EL406 washer dispenser (Agilent).
5; Fixing; 3.5% paraformaldehyde, BioTek EL406 washer dispenser (Agilent).
6; Washing; 1x PBS; BioTek EL406 washer dispenser (Agilent).
7; Nuclei staining; 1:1000 dilution of Hoechst 33342 (Thermofisher), BioTek EL406 washer dispenser (Agilent).
8; Incubation; 20 min; in the dark at room temperature.
9; Washing; 2x, 1x PBS (ThermoFisher), BioTek EL406 washer dispenser (Agilent).
10; Reagent; 10 uL; 1x PBS per well, sealed with clear adhesive tape.
11; Detection; Fluorescence, Acumen eX3 laser scanning cytometer (STP Labtech), GFP filters […].
NOTES (numbers refer to sequence numbers above).
1. NCI-H358 cells expressing eGFP-tagged delta133p53alpha were grown in T75 culture flasks and treated with doxycycline for 24h, at 10 ng/ml for eGFP-D133p53a cells (N-terminal cell) and 100 ng/ml for D133p53a-eGFP cells (C-terminal cells). Cells were trypsinized, counted using a Counted 3 Automated Cell Counter (Thermo Fisher), and diluted to a concentration of 200,000 cells/ml. A Multidrop Combi Reagent Dispenser (ThermoFisher) was used to dispense 800 cells/well in […] of doxycycline-free media, into 1536-well black/clear bottom low base plates (AuroraMicroplates).
2. After plating cells, 23 nl of compound library, DMSO vehicle control or positive control (5-azacytidine) were transferred by Pin Tool (Wako). The plate map layout was the same for each plate: (column 1) non-doxycycline treated cells + DMSO vehicle control; (column 2) doxycycline treated cells + DMSO vehicle control baseline; (column 3) doxycycline treated cells + positive control 57.5 uM final concentration 5-azacytidine; (column 4) doxycycline treated cells + serial dilution of 5-azacytidine, 16-point 1:2 titration spanning 1.8 nM to […] final concentration; (columns 5-48) doxycycline treated cells + titration of library compounds.
3. Cells were incubated at 37 °C, 5 % CO2, 95% RH with breathable metal lid for 24h.
4-10. […]
For the compound `O=[N+]([O-])c1ccc2c(c1)S(=O)(=O)C=C2`, the Potency is 8.63 µM (active).

Regarding `O[Si](CCCN1CCCCC1)(c1ccc(F)cc1)C1CCCCC1` (stereo not given), the “activation (upregulation)” value is 14.9%.

For `C[C@]12CC[C@@H]3c4ccc(O)cc4C[C@@H](CCCCCCCCCS(=O)CCCC(F)(F)C(F)(F)F)[C@H]3[C@@H]1CC[C@@H]2O` (stereo not given in full), the “activation (upregulation)” value is 2.11%.

As for `CC(C)(CO)Cc1cc(C(C)(C)C)c(O)c(C(C)(C)C)c1`, the “activation (upregulation)” value was 3%.

In the case of `CC(C)(C(=O)O)c1ccc(C(O)CCCN2CCC(C(O)(c3ccccc3)c3ccccc3)CC2)cc1` (stereo not given), the “activation (upregulation)” value was 6.95%.

On to `O=Nc1c(-c2c(O)[nH]c3cc(Br)ccc23)[nH]c2ccccc12`, for which the “activation (upregulation)” value was 4.1%.

For the compound `N=S(=O)(O)Cc1noc2ccccc12`, the “activation (upregulation)” value was -6.26%.

In the case of `CCN1CCCC1CNC(=O)c1cc(S(N)(=O)=O)ccc1OC` (stereo not given), the “activation (upregulation)” value was 7.93%.

`Brc1c(Br)c(Br)c2[nH]cnc2c1Br`: the Potency was 21.7 µM (active).

In the case of `N#Cc1cc([N+](=O)[O-])c2sc(C(N)=O)[n+]([O-])c2c1`, the “activation (upregulation)” value was 3.58%.

On to `Cc1cc(C)c(/C=C2\C(=O)Nc3ccccc32)[nH]1`, for which the Potency was 7.69 µM (active).

For `CN(C)CCCC1(c2ccc(F)cc2)OCc2cc(C#N)ccc21` (stereo not given), the “activation (upregulation)” value was 0.697%.

For the compound `CCOC(=O)Nc1ccc(NCc2ccc(F)cc2)nc1N`, the “activation (upregulation)” value is 24.1%.

On to `CCN(CC)CCCC(C)Nc1c2ccc(Cl)cc2nc2ccc(OC)cc12` (stereo not given), for which the Potency was 8.63 µM (active).

As for `CC(C)(C)c1ccc(S(=O)(=O)/C=C/C#N)cc1`, the Potency is 13.7 µM (active).

`CC[C@@]1(O)C(=O)OCc2c1cc1n(c2=O)Cc2cc3c(CN(C)C)c(O)ccc3nc2-1`: the Potency is 4.85 µM (active).

As to `Cc1cccc(-c2[nH]ncc2-c2ccc3ncccc3n2)n1`, the “activation (upregulation)” value was 7.74%.

As for `O=C1NC(=O)c2c1c(-c1ccccc1)cc1[nH]c3ccc(O)cc3c21`, the “activation (upregulation)” value is 9.9%.

With `CCCCCCCCCCCCCCCCCCOC[C@H](COP(=O)([O-])OCC[N+](C)(C)C)OC`, the “activation (upregulation)” value is -18%.

Take `C[n+]1cc2c3c(ccc2c2ccc4cc5c(cc4c21)OCO5)OCO3`: the Potency was 0.968 µM (active).

As to `CN(C)c1nc(N)c(C(=O)N=C(N)N)nc1Cl`, the “activation (upregulation)” value is 4.57%.

For `O=C1N(c2ccccc2)c2ccccc2C1(Cc1ccncc1)Cc1ccncc1`, the “activation (upregulation)” value is 10.3%.

With `CCCC(=O)NCCc1c2n(c3ccc(OC)cc13)CCCc1ccccc1-2`, the “activation (upregulation)” value is 10.5%.

As to `COc1cc(/C=C(\C#N)C(=O)c2ccc(O)c(O)c2)cc(I)c1O`, the Potency was 12.2 µM (active).

In the case of `O=C1NC(=O)c2cc(Nc3ccccc3)c(Nc3ccccc3)cc21`, the Potency is 9.68 µM (active).

For `Brc1c(Br)c(Br)c2n[nH]nc2c1Br`, the “activation (upregulation)” value is 0.507%.

As for `Nc1nc2ccc(Cl)cc2c2nc(-c3ccco3)nn12`, the “activation (upregulation)” value was 29.5%.

On to `Cn1c(=O)c2[nH]c(-c3ccccc3)nc2n(C)c1=O`, for which the “activation (upregulation)” value is 18.6%.

Take `CN(C)C(=O)C(CCN1CCC(O)(c2ccc(Cl)cc2)CC1)(c1ccccc1)c1ccccc1`: the “activation (upregulation)” value is 49.5%.

For `Cc1ccc(S(=O)(=O)N[C@@H](Cc2ccccc2)C(=O)CCl)cc1`, the Potency is 15.3 µM (active).

With `COC(=O)[C@H]1[C@H]2C[C@@H]3c4[nH]c5cc(OC)ccc5c4CCN3C[C@H]2C[C@@H](OC(=O)c2cc(OC)c(OC)c(OC)c2)[C@@H]1OC`, the Potency is 30.6 µM (active).

Consider `Nc1nc(Cl)nc2c1ncn2[C@@H]1O[C@H](COP(=O)(O)OP(=O)(O)OP(=O)(O)O)[C@@H](O)[C@H]1O`, for which the “activation (upregulation)” value is -17.8%.

On to `Cc1ccc(S(=O)(=O)/C=C/C#N)cc1`, for which the Potency is 21.7 µM (active).

Turning to `NC[C@@H]1O[C@H](C23CC4CC(CC(C4)C2)C3)Cc2c1ccc(O)c2O`, the Potency was 19.3 µM (active).

Take `CC[n+]1c(/C=C/C=C2/N(C)c3ccccc3C2(C)C)sc2ccccc21`: the Potency was 12.2 µM (active).

Take `O=C1C(SCCO)=C(SCCO)C(=O)c2ccccc21`: the Potency was 9.68 µM (active).

Consider `CC1c2cccc(O)c2C(O)=C2C(=O)C3(O)C(O)=C(C(N)=O)C(=O)C(N(C)C)C3C(O)C21` (stereo not given), for which the Potency is 0.0061 µM (active).

Take `CN(C)S(=O)(=O)c1ccc2c(c1)/C(=C/c1cc3c([nH]1)CCCC3)C(=O)N2`: the Potency is 0.769 µM (active).

Take `O=C1NCc2c1c1c3ccccc3[nH]c1c1[nH]c3ccccc3c21`: the Potency is 27.3 µM (active).

Take `CC1CN(S(=O)(=O)c2cccc3cnccc23)CCN1` (stereo not given): the “activation (upregulation)” value was 0.467%.

The values are drawn from PubChem BioAssay AID2060323 (National Center for Advancing Translational Sciences (NCATS), 2025).
